Screen size: about 5,500 compounds; about 2,000 (36%) were called active. Another 18% or so got no clear call; they are omitted. Rule as the data show it: active = normalized growth mostly below about 0.91 (no sharp cut-off); inconclusive = no clear call, values can overlap the other calls; inactive = mostly above about 0.92. The list shows a part of the results.
Experiment: chemical genetic growth profiling, strain panel (AID 1159580);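 also: tested at 20 µM; growth read once vehicle control cultures reached saturation at 30 °C; 1 = growth at the plate median or of vehicle wells; lower values mean less growth of the strain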
Settings: S. cerevisiae deletion strains, growth OD

Measured: normalized growth

CC1(C)C=CC(=O)[C@@]2(C)C1CC(=O)[C@]1(C)C2CC[C@@]2(C)[C@H](c3ccoc3)OC(=O)C3OC321 (stereo partly drawn)
inactive: locus YAL021C, strain ccr4, stronger effect = lower value 0.977 | locus YAL026C, strain drs2, stronger effect = lower value 1 | locus YAL030W, strain snc1, stronger effect = lower value 0.995 | locus YBL061C, strain skt5, stronger effect = lower value 0.998 | locus YBR009C, strain hhf1, stronger effect = lower value 0.984 | locus YBR021W, strain FUR4, stronger effect = lower value 1 | locus YBR023C, strain chs3, stronger effect = lower value 0.983 | locus YBR171W, strain sec66, stronger effect = lower value 1.01 | locus YBR229C, strain ROT2, stronger effect = lower value 0.944 | locus YBR231C, strain swc5, stronger effect = lower value 1 | locus YBR279W, strain paf1, stronger effect = lower value 0.988 | locus YCL011C, strain gbp2, stronger effect = lower value 0.996 | locus YCL016C, strain dcc1, stronger effect = lower value 0.99 | locus YCL029C, strain bik1, stronger effect = lower value 0.96 | locus YCL061C, strain MRC1, stronger effect = lower value 1.01 | locus YCL069W, strain vba3, stronger effect = lower value 0.995 | locus YCR088W, strain abp1, stronger effect = lower value 1 | locus YDL005C, strain med2, stronger effect = lower value 0.996 | locus YDL035C, strain GPR1, stronger effect = lower value 0.945 | locus YDL040C, strain nat1, stronger effect = lower value 0.996 | locus YDL074C, strain BRE1, stronger effect = lower value 0.926 | locus YDL101C, strain DUN1, stronger effect = lower value 0.967 | locus YDL185W, strain tfp1, stronger effect = lower value 0.966 | locus YDL192W, strain arf1, stronger effect = lower value 0.94 | locus YDR001C, strain nth1, stronger effect = lower value 0.992 | locus YDR069C, strain doa4, stronger effect = lower value 0.976 | locus YDR101C, strain arx1, stronger effect = lower value 0.93 | locus YDR159W, strain sac3, stronger effect = lower value 0.954 | locus YDR162C, strain NBP2, stronger effect = lower value 0.953 | locus YDR195W, strain ref2 1.03 | locus YDR297W, strain sur2, stronger effect = lower value 0.983 | locus YDR318W, strain mcm21, stronger effect = lower value 0.969 | locus YDR334W, strain swr1, stronger effect = lower value 1 | locus YDR335W, strain msn5, stronger effect = lower value 1 | locus YDR388W, stronger effect = lower value 0.982 | locus YDR392W, strain spt3, stronger effect = lower value 0.982 | locus YDR502C, strain sam2, stronger effect = lower value 0.983 | locus YEL003W, strain gim4, stronger effect = lower value 0.994 | locus YEL037C, strain rad23, stronger effect = lower value 1 | locus YEL061C, strain CIN8 (second series), stronger effect = lower value 0.997 | locus YEL061C, strain CIN8, stronger effect = lower value 0.971 | locus YER015W, strain faa2, stronger effect = lower value 0.982 | locus YER016W, strain bim1, stronger effect = lower value 0.985 | locus YER110C, stronger effect = lower value 0.959 | locus YER111C, strain swi4, stronger effect = lower value 1 | locus YER155C, strain BEM2 (second series), stronger effect = lower value 1.01 | locus YER155C, strain BEM2, stronger effect = lower value 0.998 | locus YER167W, strain BCK2, stronger effect = lower value 0.959 | locus YFR010W, strain ubp6, stronger effect = lower value 1.01 | locus YGL078C, strain dbp3, stronger effect = lower value 1.02 | locus YGL086W, strain mad1, stronger effect = lower value 0.979 | locus YGL167C, strain pmr1, stronger effect = lower value 0.991 | locus YGL173C, strain kem1, stronger effect = lower value 0.994 | locus YGL227W, strain vid30, stronger effect = lower value 0.994 | locus YGL240W, strain doc1, stronger effect = lower value 0.99 | locus YGL248W, strain PDE1, stronger effect = lower value 0.974 | locus YGL253W, strain hxk2, stronger effect = lower value 0.994 | locus YGR078C, strain PAC10, stronger effect = lower value 0.981 | locus YGR135W, strain pre9, stronger effect = lower value 1.03 | locus YGR252W, strain gcn5, stronger effect = lower value 0.966 | locus YHR013C, strain ard1, stronger effect = lower value 0.968 | locus YHR027C, strain rpn1, stronger effect = lower value 0.979 | locus YHR030C, strain SLT2, stronger effect = lower value 0.98 | locus YHR079C, strain IRE1 (second series), stronger effect = lower value 0.975 | locus YHR094C, strain hxt1, stronger effect = lower value 0.967 | locus YHR129C, strain ARP1, stronger effect = lower value 0.98 | locus YHR142W, strain chs7, stronger effect = lower value 0.999 | locus YHR200W, strain rpn10, stronger effect = lower value 0.986 | locus YIL066C, strain RNR3, stronger effect = lower value 0.904 | locus YIL073C, strain SPO22, stronger effect = lower value 1.01 | locus YIL125W, strain kgd1, stronger effect = lower value 0.968 | locus YIR030C, strain dcg1, stronger effect = lower value 0.969 | locus YJL092W, strain hpr5, stronger effect = lower value 0.999 | locus YJL095W, strain BCK1 (second series), stronger effect = lower value 0.985 | locus YJL095W, strain BCK1, stronger effect = lower value 0.981 | locus YJL115W, strain asf1, stronger effect = lower value 0.994 | locus YJL129C, strain trk1, stronger effect = lower value 0.976 | locus YJL134W, strain LCB3, stronger effect = lower value 0.975 | locus YJL154C, strain vps35, stronger effect = lower value 0.996 | locus YJL164C, strain tpk1, stronger effect = lower value 0.991 | locus YJL166W, strain qcr8, stronger effect = lower value 0.992 | locus YJL168C, strain set2, stronger effect = lower value 0.98 | locus YJL187C, strain SWE1 (second series), stronger effect = lower value 0.977 | locus YJL187C, strain SWE1, stronger effect = lower value 0.997 | locus YJR043C, strain POL32, stronger effect = lower value 0.981 | locus YKL009W, strain mrt4, stronger effect = lower value 1.02 | locus YKL068W, stronger effect = lower value 0.993 | locus YKL085W, strain MDH1 (second series), stronger effect = lower value 1 | locus YKL085W, strain MDH1, stronger effect = lower value 1 | locus YKL160W, strain elf1, stronger effect = lower value 0.987 | locus YKL190W, strain CNB1, stronger effect = lower value 0.975 | locus YKR001C, strain vps1, stronger effect = lower value 0.996 | locus YKR026C, strain gcn3, stronger effect = lower value 0.989 | locus YKR091W, strain srl3, stronger effect = lower value 0.994 | locus YLL001W, strain dnm1, stronger effect = lower value 1.01 | locus YLL026W, stronger effect = lower value 0.984 | locus YLL041C, strain sdh2, stronger effect = lower value 1 | locus YLR027C, strain aat2, stronger effect = lower value 0.984 | locus YLR039C, strain RIC1, stronger effect = lower value 0.863 | locus YLR058C, strain SHM2, stronger effect = lower value 0.949 | locus YLR102C, strain apc9, stronger effect = lower value 0.972 | locus YLR221C, strain rsa3, stronger effect = lower value 1 | locus YLR258W, strain gsy2, stronger effect = lower value 0.988 | locus YLR262C, strain YPT6 (second series), stronger effect = lower value 0.905 | locus YLR262C, strain YPT6, stronger effect = lower value 0.857 | locus YLR268W, strain sec22, stronger effect = lower value 0.911 | locus YLR320W, strain mms22, stronger effect = lower value 0.988 | locus YLR342W, strain FKS1 (second series), stronger effect = lower value 0.915 | locus YLR342W, strain FKS1, stronger effect = lower value 1.01 | locus YLR357W, strain rsc2, stronger effect = lower value 1.01 | locus YLR370C, strain arc18, stronger effect = lower value 0.992 | locus YLR384C, strain iki3, stronger effect = lower value 1 | locus YLR418C, strain cdc73, stronger effect = lower value 0.952 | locus YML016C, strain PPZ1, stronger effect = lower value 0.951 | locus YML032C, strain rad52, stronger effect = lower value 0.936 | locus YML120C, strain ndi1, stronger effect = lower value 0.99 | locus YML124C, strain tub3, stronger effect = lower value 0.973 | locus YMR058W, strain fet3, stronger effect = lower value 1.01 | locus YMR078C, strain ctf18, stronger effect = lower value 0.974 | locus YMR125W, strain sto1, stronger effect = lower value 0.995 | locus YMR129W, stronger effect = lower value 0.99 | locus YMR205C, strain PFK2, stronger effect = lower value 1.01 | locus YMR223W, strain ubp8, stronger effect = lower value 0.984 | locus YMR231W, strain pep5, stronger effect = lower value 1.01 | locus YMR263W, strain SAP30, stronger effect = lower value 0.975 | locus YMR307W, strain GAS1, stronger effect = lower value 0.865 | locus YNL067W, strain RPL9B, stronger effect = lower value 1.02 | locus YNL071W, strain lat1, stronger effect = lower value 0.999 | locus YNL153C, strain GIM3, stronger effect = lower value 0.981 | locus YNL209W, strain ssb2, stronger effect = lower value 0.984 | locus YNL233W, strain BNI4, stronger effect = lower value 0.984 | locus YNL248C, strain rpa49, stronger effect = lower value 0.983 | locus YNL250W, strain rad50, stronger effect = lower value 1 | locus YNL271C, strain bni1, stronger effect = lower value 0.963 | locus YNL298W, strain CLA4, stronger effect = lower value 0.97 | locus YNL307C, strain MCK1, stronger effect = lower value 0.961 | locus YNL322C, strain KRE1 (second series), stronger effect = lower value 0.989 | locus YNR049C, strain mso1, stronger effect = lower value 1 | locus YNR052C, strain pop2, stronger effect = lower value 0.977 | locus YOL006C, strain TOP1, stronger effect = lower value 0.813 | locus YOL012C, strain htz1 1.08 | locus YOL147C, strain pex11, stronger effect = lower value 0.971 | locus YOR001W, strain rrp6, stronger effect = lower value 1 | locus YOR061W, strain CKA2, stronger effect = lower value 0.924 | locus YOR069W, strain VPS5, stronger effect = lower value 0.981 | locus YOR070C, strain gyp1, stronger effect = lower value 1 | locus YOR080W, strain dia2, stronger effect = lower value 1 | locus YOR083W, strain WHI5, stronger effect = lower value 0.999 | locus YOR106W, strain vam3, stronger effect = lower value 1 | locus YOR136W, strain idh2, stronger effect = lower value 0.981 | locus YOR144C, strain elg1, stronger effect = lower value 0.973 | locus YOR184W, strain ser1, stronger effect = lower value 0.922 | locus YOR265W, strain rbl2, stronger effect = lower value 1 | locus YOR270C, strain vph1, stronger effect = lower value 0.833 | locus YOR290C, strain snf2, stronger effect = lower value 0.974 | locus YOR316C, strain cot1, stronger effect = lower value 0.965 | locus YPL051W, strain arl3, stronger effect = lower value 0.987 | locus YPL055C, strain LGE1, stronger effect = lower value 0.884 | locus YPL078C, strain atp4, stronger effect = lower value 1 | locus YPL106C, strain sse1, stronger effect = lower value 1 | locus YPL240C, strain hsp82, stronger effect = lower value 0.999 | locus YPR119W, strain clb2, stronger effect = lower value 0.985 | locus YPR141C, strain kar3, stronger effect = lower value 0.972 | locus YPR163C, strain tif3, stronger effect = lower value 0.956 | locus YPR167C, strain met16, stronger effect = lower value 0.986 | strain wtn01, stronger effect = lower value 0.936
active: locus YDR137W, strain rgp1, stronger effect = lower value 0.843 | locus YLR371W, strain rom2, stronger effect = lower value 0.901
